We go through nine molecules from PubChem BioAssay (NCI).

The nature of test [1]: NCI Yeast Anticancer Drug Screen. Data for the rad50 strain (AID 155).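 Note: 0% = growth of vehicle-only cultures of the same strain.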 Particulars: S. cerevisiae rad50 strain growth inhibition, stronger effect = higher value. Put shortly:
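Genetically altered yeast (DNA repair pathway); compound treatment; growth inhibition vs vehicle ctrl.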

A short description of test [2]: NCI Yeast Anticancer Drug Screen. Data for the mec2-1 strain (AID 157). Particulars: S. cerevisiae mec2-1 strain, stronger effect = higher value. Put shortly: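 Growth inhibition is read against vehicle-treated controls after compound exposure of the mec2-1 yeast strain, which is defective in DNA damage repair or cell cycle control.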
Test [3] is described as follows: NCI Yeast Anticancer Drug Screen. Data for the sgs1 mgt1 strain (AID 161).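 Note: 0% = growth of cultures given vehicle only.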 Conditions: S. cerevisiae sgs1 mgt1 strain, stronger effect = higher value. In outline: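 This yeast growth screen uses a strain with defined DNA-repair lesions; compound-treated growth is compared with vehicle-treated growth.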
Test [4] is described as follows: NCI Yeast Anticancer Drug Screen. Data for the cln2 rad14 strain (AID 165).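 Note: 0% = growth equal to vehicle treated cultures.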 Particulars: S. cerevisiae cln2 rad14 strain, stronger effect = higher value. In outline:
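Growth inhibition, relative to vehicle-treated controls, is the read-out. The test organism is a yeast strain with defined genetic alterations, cln2 rad14.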

Test [5] can be described thus: NCI Yeast Anticancer Drug Screen. Data for the bub3 strain (AID 167). Particulars: S. cerevisiae bub3 mutant strain, stronger effect = higher value. In outline: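 Yeast carrying a defined mutation is treated with each compound, and growth is compared with that of vehicle-exposed cells to give inhibition.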
Test [6] in a line: NCI Yeast Anticancer Drug Screen. Data for the wt2 strain (AID 169).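 Note: 0% = growth of vehicle-treated yeast cultures.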 Conditions: S. cerevisiae wt2 strain growth inhibition, stronger effect = higher value. Put shortly:
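Compound exposure of yeast; growth compared with vehicle controls; inhibition reported.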

Test [7] in a line: NCI Yeast Anticancer Drug Screen. Data for the mlh1 rad18 strain (AID 175). Particulars: S. cerevisiae mlh1 rad18 strain growth inhibition, stronger effect = higher value. Put shortly:
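Cells of a genetically altered yeast strain, deficient in DNA damage repair, were treated with compound. Their growth was then compared with that of vehicle-treated cultures to give inhibition.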

The mark [8] stands for this setting: at 5.0 µM (retest, dose inferred, filed as 0.5).
The mark [9] stands for this setting: at 50.0 µM (retest, dose inferred, filed as 5.0).

“And” between values parts separate entries of the source, which are not always exact repeats. Equal entries are not always repeated. About 79,000 compounds went through this panel and 15% of them were active in at least one assay; those are over-represented in the sample as a whole. A structure can be active in one record and inactive in another. The source made the active and inactive calls. Cut-off read from the data, not from the text of the source: active = growth inhibition above about 70%; inactive = the rest.

As for `Fc1ccccc1-c1ncc(-c2ccccc2)o1`, the growth inhibition in test [1] (setting [8]) was 65% (inactive); in test [1] (setting [9]), 96% (active); in test [1] (at 50.0 µM), 23.4% (inactive); in test [2] (setting [8]), 60% (inactive); in test [2] (setting [9]) it was 94% (active); in test [2] (at 50.0 µM), 22.2% (inactive). Besides, the growth inhibition in test [3] (setting [8]) is -14% (inactive); in test [3] (setting [9]), 60% (inactive); in test [3] (at 50.0 µM), 51.8% (inactive); in test [4] (setting [8]) it was 39% (inactive); in test [4] (setting [9]), 70% (active); in test [4] (at 50.0 µM), 13.7% (inactive). Also, the growth inhibition in test [5] (setting [8]) was 24% (inactive); in test [5] (setting [9]) it was 82% (active); in test [5] (at 50.0 µM), 16.7% (inactive); in test [6] (at 1.2 µM), -1% (inactive); in test [6] (at 3.7 µM), -3% (inactive); in test [6] (at 11.0 µM) it was -10% (inactive). The growth inhibition is -2% (inactive) in test [6] (at 33.0 µM); 28% (inactive) in test [6] (at 100.0 µM); 36% (inactive) in test [7] (setting [8]); 91% (active) in test [7] (setting [9]); 4.3% (inactive) in test [7] (at 50.0 µM).
Consider `CCCC(C)NCCOC(=O)C(c1ccccc1)C1CCCCC1` (stereo unspecified), for which the growth inhibition is -11% (inactive) in test [1] (setting [8]); 49% (inactive) in test [1] (setting [9]); 85.6% (active) in test [1] (at 50.0 µM); 3% (inactive) in test [2] (setting [8]); 36% (inactive) in test [2] (setting [9]); 14.2% (inactive) in test [2] (at 50.0 µM). Besides, the growth inhibition in test [3] (setting [8]) was -3% (inactive); in test [3] (setting [9]), 60% (inactive); in test [3] (at 50.0 µM) it was 85.5% (active); in test [4] (setting [8]), -2% (inactive); in test [4] (setting [9]) it was 36% (inactive); in test [4] (at 50.0 µM), 34.3% (inactive). The growth inhibition is 0% (inactive) in test [5] (setting [8]), 49% (inactive) in test [5] (setting [9]) and 57.5% (inactive) in test [5] (at 50.0 µM).
`CC1=CC(=Nc2ccc(N(C)C)cc2)C=CC1=O`: the growth inhibition in test [1] (setting [8]) was 1% (inactive); in test [1] (setting [9]), 7% (inactive); in test [1] (at 50.0 µM), -4.05% (inactive) and 78.8% (active); in test [2] (setting [8]), -5% (inactive); in test [2] (setting [9]) it was 2% (inactive); in test [2] (at 50.0 µM), 10.2% (inactive) and 46.4% (inactive). For the same molecule, the growth inhibition in test [3] (setting [8]) is 1% (inactive); in test [3] (setting [9]) it was 7% (inactive); in test [3] (at 50.0 µM), 21.9% (inactive) and 84.1% (active); in test [4] (setting [8]), -3% (inactive); in test [4] (setting [9]), -6% (inactive); in test [4] (at 50.0 µM), -4.55% (inactive) and 33.5% (inactive). Moreover, the growth inhibition is -1% (inactive) in test [5] (setting [8]); -9% (inactive) in test [5] (setting [9]); -7% (inactive) and 21.4% (inactive) in test [5] (at 50.0 µM).
As for `Nc1cc2ccccc2cc1Br`, the growth inhibition in test [1] (setting [8]) was 43% (inactive); in test [1] (setting [9]), 73% (active); in test [1] (at 50.0 µM) it was 81% (active); in test [2] (setting [8]) it was 30% (inactive); in test [2] (setting [9]) it was 62% (inactive); in test [2] (at 50.0 µM), 42.9% (inactive). Moreover, the growth inhibition is 14% (inactive) in test [3] (setting [8]); 26% (inactive) in test [3] (setting [9]); 71.8% (active) in test [3] (at 50.0 µM); 54% (inactive) in test [4] (setting [8]); 44% (inactive) in test [4] (setting [9]); 41.6% (inactive) in test [4] (at 50.0 µM). For the same molecule, the growth inhibition was 22% (inactive) in test [5] (setting [8]); 52% (inactive) in test [5] (setting [9]); 74.7% (active) in test [5] (at 50.0 µM); -13% (inactive) in test [6] (at 1.2 µM); -17% (inactive) in test [6] (at 3.7 µM); -17% (inactive) in test [6] (at 11.0 µM). The growth inhibition in test [6] (at 33.0 µM) is 12% (inactive); in test [6] (at 100.0 µM) it was 97% (active); in test [7] (setting [8]), 40% (inactive); in test [7] (setting [9]), 82% (active); in test [7] (at 50.0 µM), 45% (inactive).
`Cc1c(C)c(CCl)c(C)c(C)c1CCl`: the growth inhibition in test [1] (setting [8]) is 53% (inactive); in test [1] (setting [9]) it was 95% (active); in test [1] (at 50.0 µM), 87.7% (active); in test [2] (setting [8]) it was 71% (active); in test [2] (setting [9]) it was 96% (active); in test [2] (at 50.0 µM) it was 86% (active). In addition, the growth inhibition is 1% (inactive) in test [3] (setting [8]); 43% (inactive) in test [3] (setting [9]); 75.2% (active) in test [3] (at 50.0 µM); 34% (inactive) in test [4] (setting [8]); 84% (active) in test [4] (setting [9]); 72.5% (active) in test [4] (at 50.0 µM). Further, the growth inhibition in test [5] (setting [8]) was 14% (inactive); in test [5] (setting [9]) it was 39% (inactive); in test [5] (at 50.0 µM) it was 61.5% (inactive); in test [6] (at 1.2 µM) it was 0% (inactive); in test [6] (at 3.7 µM), 25% (inactive); in test [6] (at 11.0 µM) it was 71% (active). In addition, the growth inhibition is 82% (active) in test [6] (at 33.0 µM); 83% (active) in test [6] (at 100.0 µM); 66% (inactive) in test [7] (setting [8]); 95% (active) in test [7] (setting [9]); 82% (active) in test [7] (at 50.0 µM).
For the molecule `CCC[CH2][Sn]1([CH2]CCC)[O]N=C(c2ccccc2)C(c2ccccc2)[O]1` (stereo unspecified), the growth inhibition is 19% (inactive) in test [1] (setting [8]); 19% (inactive) in test [1] (setting [9]); 88.4% (active) in test [1] (at 50.0 µM); 20% (inactive) in test [2] (setting [8]); 20% (inactive) in test [2] (setting [9]); 87.8% (active) in test [2] (at 50.0 µM). For the same molecule, the growth inhibition was -1% (inactive) in test [3] (setting [8]); -1% (inactive) in test [3] (setting [9]); 89.4% (active) in test [3] (at 50.0 µM); 8% (inactive) in test [4] (setting [8]); 8% (inactive) in test [4] (setting [9]); 79.7% (active) in test [4] (at 50.0 µM). Moreover, the growth inhibition in test [5] (setting [8]) is 12% (inactive); in test [5] (setting [9]), 12% (inactive); in test [5] (at 50.0 µM), 78.8% (active).
Consider `CC1(O)Cc2c(O)c3c(c(O)c2CC1O)C(=O)C=CC3=O` (stereo unspecified), for which the growth inhibition is 9% (inactive) in test [1] (setting [8]); 51% (inactive) in test [1] (setting [9]); 72.2% (active) in test [1] (at 50.0 µM); 6% (inactive) in test [2] (setting [8]); 46% (inactive) in test [2] (setting [9]); 69.2% (inactive) in test [2] (at 50.0 µM). In addition, the growth inhibition was 4% (inactive) in test [3] (setting [8]); 43% (inactive) in test [3] (setting [9]); 26.5% (inactive) in test [3] (at 50.0 µM); 7% (inactive) in test [4] (setting [8]); 37% (inactive) in test [4] (setting [9]); 14.9% (inactive) in test [4] (at 50.0 µM). The growth inhibition was 1% (inactive) in test [5] (setting [8]); 56% (inactive) in test [5] (setting [9]); 24.2% (inactive) in test [5] (at 50.0 µM); 9% (inactive) in test [7] (setting [8]); 70% (active) in test [7] (setting [9]).
On to `COc1ccc(Cc2ccc(O)cc2)cc1`, for which the growth inhibition is 41% (inactive) in test [1] (setting [8]); 79% (active) in test [1] (setting [9]); 33.3% (inactive) in test [1] (at 50.0 µM); 40% (inactive) in test [2] (setting [8]); 88% (active) in test [2] (setting [9]); 27.8% (inactive) in test [2] (at 50.0 µM). The growth inhibition in test [3] (setting [8]) was -9% (inactive); in test [3] (setting [9]) it was 47% (inactive); in test [3] (at 50.0 µM) it was 52.8% (inactive); in test [4] (setting [8]), 42% (inactive); in test [4] (setting [9]) it was 8% (inactive); in test [4] (at 50.0 µM), -20.9% (inactive). Also, the growth inhibition in test [5] (setting [8]) was -16% (inactive); in test [5] (setting [9]), 49% (inactive); in test [5] (at 50.0 µM), 30.9% (inactive); in test [6] (at 1.2 µM), -12% (inactive); in test [6] (at 3.7 µM) it was -8% (inactive); in test [6] (at 11.0 µM), -9% (inactive). For the same molecule, the growth inhibition in test [6] (at 33.0 µM) is 6% (inactive); in test [6] (at 100.0 µM) it was 11% (inactive).
Consider `O=C(COc1ccc(Cl)cc1Cl)Nc1cccc(C(F)(F)F)c1`, for which the growth inhibition is -4% (inactive) in test [1] (setting [8]); -3% (inactive) in test [1] (setting [9]); -4.5% (inactive) in test [1] (at 50.0 µM); -18% (inactive) in test [2] (setting [8]); -25% (inactive) in test [2] (setting [9]); 7.95% (inactive) in test [2] (at 50.0 µM). Also, the growth inhibition in test [3] (setting [8]) is -3% (inactive); in test [3] (setting [9]) it was -2% (inactive); in test [3] (at 50.0 µM), 9.65% (inactive); in test [4] (setting [8]) it was -3% (inactive); in test [4] (setting [9]), -13% (inactive); in test [4] (at 50.0 µM), 41.9% (inactive). Further, the growth inhibition in test [5] (setting [8]) is 12% (inactive); in test [5] (setting [9]), 0% (inactive); in test [5] (at 50.0 µM), 1% (inactive).
